Sensor-assay potency score (higher = more potent) data for 20 sequences are collected here from the OligoGym collection.
Further: reference of the scale not given here.

One test concerns the target ODF3L1. Nature of the test: pooled miR-30 sensor sort-seq; sequence = guide strand. The conditions noted are these: shRNA.
As to ATCTTCTCAAAGTAGTACTGGC, the sensor-assay potency score (higher = more potent) is -0.892.

In turn, TCCTTGTAGAACCAGTTCTTGT had a sensor-assay potency score (higher = more potent) of -1.85.

The sequence TTGTGCACAGTGACCTGCTGGA returned a sensor-assay potency score (higher = more potent) of 0.448.

TGTCATGATCTATGTAGCCCGT returned a sensor-assay potency score (higher = more potent) of -0.612.

For the sequence TAAGCTGGTGCCTTGAACATGG, the sensor-assay potency score (higher = more potent) turned out to be 0.328.

With TCTGCTACTAGAAATCTTGGTC, the sensor-assay potency score (higher = more potent) turned out to be 0.655.

Take TGATCTATGTAGCCCGTGCAGG: the sensor-assay potency score (higher = more potent) was -1.19.

For TCATGATCTATGTAGCCCGTGC, the sensor-assay potency score (higher = more potent) is -0.361.

The sequence TAGCAGGGAGCAGCTCGGCTGA returned a sensor-assay potency score (higher = more potent) of -1.48.

As to ACATCCTCCTTGTAGAACCAGT, the sensor-assay potency score (higher = more potent) is -1.04.

In a further test the target is ODF4. The test is described as above. The conditions noted are these: shRNA.
As to TTGGTCTCTTTCTCCTTCTGAC, the sensor-assay potency score (higher = more potent) was -0.95.

In the case of TTGAAGTAGCAAAGGATCGCGC, the sensor-assay potency score (higher = more potent) was 0.0925.

Sequence TAGCAAAGGATCGCGCAGGTGA displayed a sensor-assay potency score (higher = more potent) of -0.209.

TTCTACTGAGCCGAAACTGCTG: the sensor-assay potency score (higher = more potent) was -0.397.

In turn, TCTACTGAGCCGAAACTGCTGC returned a sensor-assay potency score (higher = more potent) of 0.472.

Turning to TATAGGATAAGCACCAGCCAAC, the sensor-assay potency score (higher = more potent) was -1.15.

Sequence TCTTCTACTGAGCCGAAACTGC had a sensor-assay potency score (higher = more potent) of -1.39.

TTCCAGGTCTCTGATGTTGGTC yielded a sensor-assay potency score (higher = more potent) of -1.05.

TCTGTGATCGTCTGTGCCCTTG gave a sensor-assay potency score (higher = more potent) of -0.736.

On to TCTCTTTCTCCTTCTGACCTGG, for which the sensor-assay potency score (higher = more potent) is -0.166.
